Laboratory results reported in ChEMBL document CHEMBL4513146, “CO-ADD screening of Karazin Kharkiv National University (Ukraine) compounds”.
Potency and affinity values are given separately.

Key:
Klebsiella pneumoniae = details: Concentration 32 ug.mL-1;; ASSAY_TEST Inhibition of Bacterial Growth; detection method Absorption (OD600); MEDIA CAMHB; plate type 384well; NBS; CORNING #3640; time 18 hr
Candida albicans = details: Concentration 32 ug.mL-1; ASSAY_TEST Inhibition of Fungal Growth; detection method Absorption (OD530)
Cryptococcus neoformans = details: Concentration 32 ug.mL-1; ASSAY_TEST Inhibition of Fungal Growth; detection method Resazurin; Absorption (OD600-OD570); plate type 384well; NBS; CORNING #3640

Structure (SMILES)	Inhibition (Klebsiella pneumoniae) [%]	Inhibition (Candida albicans) [%]	Inhibition (Cryptococcus neoformans) [%]
Cc1nnc2ccc(S(=O)(=O)N(Cc3ccc(Cl)cc3)c3cccc(F)c3)cn12	9.13	3.61	-11.42
COc1cc(NC(=O)Cn2nc3c4c5c(sc4ncn3c2=O)CCCC5)cc(OC)c1	4.67	7.26	-16.68
O=C(CSc1nnc2c(=O)n(-c3ccc(F)cc3)ccn12)N1CCN(c2ccccc2F)CC1	-3.8	5.18	-7.82
COc1cccc(-n2ccn3c(SCC(=O)c4cccc(Cl)c4)nnc3c2=O)c1	6.31	2.28	-6.56
Cc1ccc(CNC(=O)Cn2nc3c(Sc4ccc(C)cc4C)nccn3c2=O)cc1	3.93	2.64	-16.78
O=c1n(Cc2nc(-c3ccc4c(c3)OCO4)no2)nc2ccc(-c3ccccc3)nn12	-1.48	6.34	-13.29
Cc1cc(Br)ccc1NC(=O)Cn1nc2c(Sc3cccc(F)c3)nccn2c1=O	4.98	6.11	-9.53
CC(C)c1ccc(N(Cc2ccccc2F)S(=O)(=O)c2cccn3cnnc23)cc1	6.21	-0.83	-6.6
O=c1c2nn(Cc3cccc([N+](=O)[O-])c3)c(=O)n2ccn1-c1ccccc1	9.21	0.04	-10.2
COc1ccccc1-n1ccn2c(SCC(=O)NCc3ccc(Cl)cc3)nnc2c1=O	9.61	4.77	-6.31
CC(C)Sc1ccc2nn(CC(=O)Nc3ccc(Br)cc3F)c(=O)n2n1	15.2	-0.59	-7.06
N#CCn1nc2n(Cc3ccc(F)cc3)c(=O)c3ccccc3n2c1=O	3.36	3.09	-7.73
Cc1ccc(Oc2nccn3c(=O)n(CC(=O)N4CCN(c5ccc(F)cc5)CC4)nc23)cc1	19.83	0.18	-7.7
O=C(Cn1nc2c(Oc3ccccc3)nc3ccccc3n2c1=O)Nc1ccc2c(c1)OCO2	4.55	16.43	-9.27
Cc1cccc(NC(=O)c2ccc3nn(CC(=O)N4CCc5ccccc5C4)c(=O)n3c2)c1	-2	12.37	-12.59
Cc1cccc(C)c1NC(=O)Cn1nc2c(N3CCSCC3)nc3ccccc3n2c1=O	7.3	2.93	-23.14
O=S(=O)(c1ccc2nncn2c1)N(Cc1ccc(F)cc1)c1ccc(F)c(F)c1	5.64	2.31	-6.65
CCOc1ccc(-n2ccn3c(SCC(=O)c4ccc(F)cc4)nnc3c2=O)cc1	1.88	2.02	-5.27
O=C(CSc1nnc2c(=O)n(Cc3ccc(F)cc3)ccn12)NCC1CCCO1 (centres undefined)	11.7	1.72	-16.29
Cc1ccc(-c2ccc3nn(Cc4cccc(Cl)c4)c(=O)n3n2)cc1C	12.21	1.14	-10.16
CCc1ccccc1NC(=O)Cn1nc2n(C)c(=O)c3c(c(-c4ccccc4)cn3C)n2c1=O	1.01	6.61	-4.79
Cc1[nH]c2ccccc2c1C(=O)CSc1nnc2c(=O)n(-c3ccc(Br)cc3)ccn12	4.84	1.31	-12.52
Cc1ccc(Sc2nccn3c(=O)n(CC(=O)Nc4ccc(C)cc4Br)nc23)c(C)c1	10.73	2.86	-20.37
O=c1c2sccc2n2c(=O)n(Cc3ccccc3Cl)nc2n1Cc1cccs1	-3.57	32.61	-5.81
C=Cc1ccc(CN(c2cccc(Cl)c2)S(=O)(=O)c2cccn3c(C)nnc23)cc1	6.94	1.33	-16.09
Cc1nnc2ccc(S(=O)(=O)N(Cc3cccc(F)c3)c3ccc(F)cc3)cn12	4.75	1.87	-9.68
O=c1c2nnc(SCc3ccccc3)n2ccn1-c1ccc(Br)cc1	7.85	5.19	-7.93
Cc1ccc(Sc2nccn3c(=O)n(CC(=O)Nc4cccc(Br)c4)nc23)c(C)c1	7.97	8.72	-18.33
